Assay outcomes as filed in PubChem BioAssay.
ATXN viability – viability counter-screen for ATXN expression inhibitors; S2 cells (HEK-293 line with an ATXN2-luciferase reporter) viability, CellTiter-Fluor protease fluorescence, 24 h; Potency, µM (titrated, usually from 56.7 µM), most hits filed as cytotoxic; 0.49% of 400,000 active; further: nearly all actives have a fitted effect of over 40% in size
TDP1 cell noCPT – qHTS for Inhibitors of human tyrosyl-DNA phosphodiesterase 1 (TDP1): qHTS in cells in absence of CPT; DT40 Tdp1-/- hTDP1 cells, no CPT, ATP luminescence, 48 h; Potency, µM (series often up to 46.2 µM), hits mostly inhibitors; 15% of 420,000 active; AID 686978, 2013; further: nearly all actives have a fitted effect of over 55% in size
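Cells were dispensed at 400 per well, compounds added by pin tool, plates incubated ≥48 hr at 37 °C, then CellTiter-Glo added for 30 min at room temperature before luminescence reading. Line: DT40 Tdp1-/- complemented with hTDP1; camptothecin omitted.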
HepG2 viability – kills HepG2 cells in TGF-b inhibitor counter-screen; HepG2 CAGA-GFP viability, ATP luminescence, 18 h; Potency, µM (series often up to 46.1 µM), hits mostly cytotoxic; 0.76% of 410,000 active; AID 588856
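HepG2 CAGA-GFP cells (1000/well, DMEM with 1% FBS) received compound, then TGF-beta at 500 pg/mL final, and were incubated 18 hours at 37 degrees C. Viability was read by CellTiter-Glo luminescence. Media-only wells were set as complete cell-killing and DMSO as no toxicity.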
DT40 TDP1 CPT – growth inhibition of DT40 Tdp1-/-;hTDP1 cells with camptothecin (screen for TDP1 inhibitors); AID 686979; chicken DT40 Tdp1-/-;hTDP1 cells + 20 nM CPT, ATP luminescence, 48 h; Potency, µM (series often up to 46.2 µM), usual class: inhibitors; 12% of 420,000 active; further: nearly all actives have a fitted effect of over 55% in size
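Cell growth measured by CellTiter-Glo luminescence after a minimum 48 h, 37 C compound exposure with 20 nM CPT in Tdp1-knockout DT40 cells stably expressing hTDP1, seeded 400/well; qHTS titration format.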
TGFb inhibitor – TGF-b pathway inhibition. Potency, µM (top dose mostly 46.1 µM), hits mostly inhibitors. HepG2 CAGA-GFP TGF-b/SMAD3 reporter, GFP fluorescence, 18 h; TGF-beta stimulated, 500 pg/mL final. 1.2% of 410,000 active. AID 588855; further: nearly all actives have a fitted effect of over 65% in size
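HEPG2 CAGA-GFP reporter cells (1000/well, DMEM with 1% FBS) received compounds, then recombinant TGF-beta at 500 pg/mL final for 18 hours at 37 degrees C. Per-cell GFP summed per well was normalised to unstimulated and stimulated DMSO controls before curve fitting.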
ATXN2 expr inh – ATXN2 expression inhibition; 0.72% of 360,000 active; HEK-293 ATXN2-luciferase reporter, luminescence, 24 h; Potency, µM (doses to about 57 µM), usual class: inhibitors; further: nearly all actives have a fitted effect of over 55% in size
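ATXN2-luciferase reporter cells (luciferase flanked by upstream and downstream ATXN2 gene portions) were treated 24 h at 37 °C with compounds at up to 57 uM. SteadyGlo luminescence gave expression; GF-AFC fluorescence gave viability.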
Numbers stand for hits; - = inactive; ? = inconclusive; . = no result given; [ ] = remark or other dose. Shown are actives, neighbours in structure and some others; about 17% of the full set was active somewhere. The call rests on the fitted dose curve; in most records, active means well fitted curve in the direction sought with a large enough effect; inconclusive means small, poorly fitted or top-dose-only effect, or another doubt; inactive means no such curve, though single readings can be large; an effect the other way counts as inactive or inconclusive.

SMILES	ATXN viability	TDP1 cell noCPT	HepG2 viability	DT40 TDP1 CPT	TGFb inhibitor	ATXN2 expr inh
N#Cc1cnc2nc1NCCCCCCC2	-	?	-	-	-	.
Cc1ccc(NC(c2ccc(Cl)cc2)c2nnc(-c3cccc(F)c3)o2)cc1C (stereo unspecified)	-	?	-	-	-	-
CCOc1ccc(S(=O)(=O)N2CCC(C(=O)NCC3CCCO3)CC2)cc1Cl (stereo unspecified)	-	-	-	-	-	-
CCOc1ccc(CCNC(=O)CS(=O)(=O)Cc2nc(-c3ccccc3F)oc2C)cc1	-	12µM	-	?	?	-
COC(=O)N1CCC2(CCN(Cc3ccccc3)CC2)CC1	.	-	.	-	.	.
Cc1[nH]c2ccccc2c1/C=C/c1c[nH]c2ccccc12	.	11.2µM	-	?	?	.
COC(=O)c1cc2oc(C)cc2n1CC(=O)Nc1cc(Cl)ccc1OC	-	-	-	?	-	-
C#CCCCCCCCCCCCc1ccco1	.	?	.	-	.	.
Cc1ccccc1C(=O)Nc1ccccc1C(=O)OCc1cc(=O)n2nc(C3CC3)sc2n1	-	?	-	-	-	-
COC(=O)c1ccccc1-c1ccc(C(c2c(C)[nH][nH]c2=O)c2c(C)[nH][nH]c2=O)o1	-	21µM	-	?	-	-
Cc1nc(NCCNC(=O)c2ccco2)c2c(C)c(C)sc2n1	-	20.6µM	-	?	-	-
COc1ccc(CC(=O)NNC2=Nc3cccc4cccc2c34)cc1	.	-	-	-	-	-
Cc1c(Cl)cccc1-n1nnc(-c2nc(-c3ccc4c(c3)OCO4)no2)c1C	.	?	-	23µM	.	.
Cc1cccc(N2C(=O)/C(=C\c3ccc(C(=O)O)cc3)c3ccccc3C2=O)c1	?	?	-	18.4µM	-	-[11.3 µM]
CC1(Cc2ccc(Cl)cc2)C(=O)Nc2ccc(-c3cccnc3)cc21 (stereo unspecified)	-	12µM	-	13µM	-	-
Cc1cc(CN(C)C(=O)c2ccc(OC3CCN(CCc4ccccc4)CC3)cc2)on1	?	-	-	?	-	-
COc1cc(=O)n2c(c1C(=O)N(C)Cc1nonc1C)CCN(Cc1cccc(Cl)c1)CC2	-	-	.	-[9.04 µM]	.	.
Cc1ccc2c(c1)C1(C=CC(=O)C=C1)CC(=O)N2C	.	.	-	.	-	.
CC(=O)NC(C)(c1ccccc1)c1nc(-c2cccc(C(F)(F)F)c2)cs1 (stereo unspecified)	?	15µM	-	?	-	-
COc1cccc(C(=O)N(Cc2ccc(N(C)C)cc2)Cc2ccco2)c1	.	?	-	?	.	.
O=C(Cc1n[nH]c(=O)[nH]c1=O)N/N=C/CCc1ccccc1	-	-	-	-	-	.
COc1ccc(NC(=O)C2CCN(S(=O)(=O)c3ccc4[nH]c(=O)ccc4c3)CC2)cc1Cl	-	-	-	-	-	-
N#Cc1ccccc1NC(=O)CNc1ccc(Cl)c(C(F)(F)F)c1	-	?	-	?	-	-
COc1ccccc1N(Cc1cc(=O)[nH]c2ccccc12)C(=O)c1ccc([N+](=O)[O-])cc1	-	11.6µM	-	20.6µM	?	-
CN(C)Cc1c(-c2ccc(Cl)cc2)nc2ccc(Cl)cn12	-	13µM	-	?	-	-
SMILES	ATXN viability	TDP1 cell noCPT	HepG2 viability	DT40 TDP1 CPT	TGFb inhibitor	ATXN2 expr inh
CCc1ccc2c(c1)NC(=O)C2(C)Cc1ccc(C(F)(F)F)nc1 (stereo unspecified)	-	?	-	?	-	-
CCOC(=O)Cc1cc(-c2ccc(OC)cc2)nc2ccc3ccccc3c12	-	?	-	18µM	-	-
COc1ccc(CN2CCN(Cc3c[nH]c4ccccc34)CC2)cc1	?	13µM	-	6.5µM	-	-
CC(C)C(N)c1csc(NC(=O)Nc2ccc(OC(F)(F)F)cc2)n1 (stereo unspecified)	20µM	23µM	20µM	?	20µM	?
FC(F)(F)c1ccc(Sc2n[nH]c(C(F)(F)F)n2)nc1	-	29µM	-	?	-	-
CN(C)c1ccc(C=C2C=Cc3ccccc32)cc1	?	-	-	-	-	-
O=C(CCNC(=O)c1ccc([N+](=O)[O-])cc1)Nc1nc2ccccc2[nH]1	-	-	-	-	-	-
COc1ccccc1CC(=O)N1CCN(c2cccc(Cl)c2)CC1	-	-	-	-	-	-
CCN1CCN(CC(=O)Nc2cc(S(=O)(=O)N3CCCCC3)ccc2Cl)CC1	-	-	-	-	-	-
COCc1cc(C)nc2sc3c(c12)NC(c1ccccc1C(=O)O)N(c1cccc(C(F)(F)F)c1)C3=O (stereo unspecified)	.	?	-	29µM	-	.
COc1ccc2cc(C(c3nnnn3C3CCCC3)N3CCOCC3)c3nnnn3c2c1 (stereo unspecified)	-	-	-	-	-	-
Cc1cnc(C)c(-c2ccc(O)c(CN3CCN(C=O)CC3)c2)n1	-	-	.	-	.	.
CC(=O)Nc1ccc(S(=O)(=O)NCCC(=O)OCc2ccc([N+](=O)[O-])cc2)cc1	?	16µM	-	13µM	-	-
CCOc1ccc(Cn2nnc(C(=O)NCCc3ccccc3)c2N)cc1	-	-	-	-	-	-
CC[N+](C)(CC)CCC(c1ccccc1)C1CCCCC1 (stereo unspecified)	-	?	-	8.2µM	-	-
N#CC1=C(c2ccccc2)/C(=C/c2ccccc2)OC1=O	.	18µM	-	23µM	?	?
Cc1ccc(-c2sc(C(=O)NN)c(C)c2C#N)cc1	?	?	-	?	-	-
O=Nc1nc2ncccn2c1-c1ccccc1	-	0.517µM	-	0.092µM	-	-
C[C@H](CO)N1C[C@H](C)[C@@H](CN(C)C(=O)Nc2ccc(F)cc2)Oc2cc(Br)ccc2S1(=O)=O	-	?	-	?	-	-
CCOC(=O)c1cccc(NC(=O)C2CCCO2)c1 (stereo unspecified)	-	-	-	-	-	-
COc1ccc2cc(-c3[nH]ncc3CN3CCCC3c3nonc3C)ccc2c1 (stereo unspecified)	-	23.1µM	-	?	?	.
